We go through nine compounds from PubChem BioAssay (Tox21).

Inconclusive results are not listed. The source holds several records for some structures; these can differ, active in one and inactive in another. Values without a mark were called inactive. Activity calls are given as the source filed them. Unless noted, calls follow the shape of the dose curve; as a rule, active = well fitted curve in the direction sought with a large enough effect in the repeat runs; inconclusive = weak or mixed curves; inactive = no such curve, though single readings can be large; an effect the other way counts as inactive or inconclusive.

A short description of experiment [1]: qHTS assay to identify aromatase inhibitors - cell viability counter screen (AID 743084).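 Also: cells stimulated with testosterone during compound exposure; nearly all actives have a fitted effect of over 55% in size.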 In general terms: In qHTS, concentration-response curves come from the screen itself.
Experiment [2] concerns the target Aryl hydrocarbon receptor (Homo sapiens) (UniProt P35869). The experiment in a line: qHTS assay to identify small molecule that activate the aryl hydrocarbon receptor (AhR) signaling pathway (AID 743085).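 Also: HG2L7.5c1 human HepG2 liver cells with stably integrated DRE-driven firefly reporter; series mostly up to about 70 µM; nearly all actives have a fitted effect of over 15% in size.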 An outline of the steps:
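24 h compound exposure, 37C, HepG2-derived HG2L7.5c1 cells with DRE-responsive luciferase. Readouts: fluorescence viability, then luminescence at room temperature after 30 min.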

Experiment [3] is described as follows: qHTS assay to identify small molecule that activate the aryl hydrocarbon receptor (AhR) signaling pathway - cell viability counter screen (AID 743086).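 Also: HepG2 liver cells carrying the AhR DRE luciferase reporter; series mostly up to about 70 µM; nearly all actives have a fitted effect of over 45% in size.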 An outline of the steps:
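Cytotoxicity counter screen: CellTiter-Fluor signal (30 min, 37 C) in 4000 HepG2 cells/well carrying the DRE-luciferase reporter, following 24 h compound exposure at 37 C.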

The target in experiment [4] is Peroxisome proliferator-activated receptor gamma (Homo sapiens) (UniProt P37231). The experiment in a line: qHTS assay to identify small molecule agonists of the peroxisome proliferator-activated receptor gamma (PPARg) signaling pathway (AID 743094; active = well fitted activation curve with a large enough effect in the signal ratio in the repeat runs, not every such curve was filed as active; the % refers to the signal ratio; also: potency is read from the fitted curve at half-maximal effect). An outline of the steps:
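GeneBLAzer PPARg UAS-bla HEK293H cells were plated, rested 5 h, then exposed to compounds for 17 h at 37C. Beta-lactamase activity was read by LiveBLAzer B/G FRET substrate fluorescence after 1 h at room temperature.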

Experiment [5] can be described thus: qHTS assay for small molecule agonists of the antioxidant response element (ARE) signaling pathway (AID 743202; active = well fitted activation curve with a large enough effect in the signal ratio in the repeat runs, not every such curve was filed as active; the % refers to the signal ratio). The gist of the method: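 An ARE-responsive beta-lactamase gene stably integrated in HepG2 cells serves as reporter. After 5 h plating and 16 h compound incubation at 37 C, fluorescence of the B/G FRET substrate was measured.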
Experiment [6] can be described thus: qHTS assay for small molecule agonists of the antioxidant response element (ARE) signaling pathway - cell viability counter screen (AID 743203; calls by dose curve; also: nearly all actives have a fitted effect of over 55% in size). The gist of the method: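 ARE-bla HepG2 cells were plated, rested 5 h at 37C/5% CO2, then exposed to compounds in DMSO for 16 h. Viability was read as CellTiter-Glo luminescence after 30 min at room temperature, in the same wells as the ARE screen.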

Experiment [7] in a line: qHTS assay for small molecule activators of the heat shock response signaling pathway - cell viability counter screen (AID 743209). Also: nearly all actives have a fitted effect of over 50% in size. The gist of the method: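 HSE-bla HeLa cells plated overnight, then exposed to Tox21 compounds (23 nL in DMSO) for 5 h at 37 C. After the bla reporter read, CellTiter-Glo was added in the same wells and luminescence read after 30 min at room temperature.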

Experiment [8] is described as follows: qHTS assay for small molecule activators of the heat shock response signaling pathway (AID 743210; active = well fitted activation curve with a large enough effect in the signal ratio in the repeat runs, with a control signal flat, not every such curve was filed as active; the % refers to the signal ratio;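 also: HeLa cells with beta-lactamase reporter driven by heat shock elements; series mostly up to about 63 µM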). The gist of the method:
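In HSE-bla HeLa cells, 5 h compound incubation (37 C) precedes addition of LiveBLAzer B/G substrate; after 2.5 h at room temperature, fluorescence intensity indicates reporter induction.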

Experiment [9] can be described thus: qHTS assay to identify small molecule agonists of the peroxisome proliferator-activated receptor delta (PPARd) signaling pathway - cell viability counter screen (AID 743211). Also: nearly all actives have a fitted effect of over 55% in size. An outline of the steps:
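Luminescent ATP viability assay (CellTiter-Glo, 30 min RT) in UAS-bla HEK293H cells carrying the PPAR delta reporter construct, 3000 cells/well, after a 17 h compound treatment at 37 C.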

In experiment [10] the target is Peroxisome proliferator-activated receptor delta (Homo sapiens) (UniProt Q03181). The experiment in a line: qHTS assay to identify small molecule agonists of the peroxisome proliferator-activated receptor delta (PPARd) signaling pathway (AID 743212; calls by dose curve). The gist of the method:
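HEK293H UAS-bla reporter cells, human PPARd system; compounds delivered in DMSO after 5 h plating, then at 37 C. Beta-lactamase FRET read, 2 h RT substrate step.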

Experiment [11] is described as follows: qHTS assay to identify small molecule antagonists of the peroxisome proliferator-activated receptor delta (PPARd) signaling pathway - cell viability counter screen (AID 743213). Also: nearly all actives have a fitted effect of over 50% in size. An outline of the steps: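 Cytotoxicity counter screen: CellTiter-Glo luminescence read 30 min after addition, in the same wells as the reporter assay. There, PPARd UAS-bla HEK293H cells (3000/well) were treated 17 h at 37 C with compound and 300 nM L165041.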

Experiment [12] addresses Peroxisome proliferator-activated receptor delta (Homo sapiens) (UniProt Q03181). The experiment in a line: qHTS assay to identify small molecule antagonists of the peroxisome proliferator-activated receptor delta (PPARd) signaling pathway (AID 743215; active = well fitted inhibition curve with a large enough effect in the signal ratio in the repeat runs, not every such curve was filed as active; the % refers to the signal ratio;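 also: cells stimulated with agonist L165041 at 300 nM final during compound exposure; series mostly up to about 62 µM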). The gist of the method: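 PPARd-bla HEK293H cells (UAS-bla reporter) preincubated 5 h, then given compound plus 300 nM final L165041 agonist for 17 h at 37 C. Beta-lactamase activity read by LiveBLAzer B/G FRET substrate fluorescence after 2 h at room temperature.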

Experiment [13] is described as follows: qHTS assay to identify small molecule agonists of the farnesoid-X-receptor (FXR) signaling pathway - cell viability counter screen (AID 743218). Also: nearly all actives have a fitted effect of over 45% in size. The gist of the method:
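FXR-UAS-bla HEK 293T cells exposed to compounds for 16 h at 37C. Cytotoxicity read in the same wells by CellTiter-Glo luminescence after 30 min at room temperature, following the beta-lactamase FRET read.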

Experiment [14] in a line: qHTS assay to identify small molecule antagonists of the farnesoid-X-receptor (FXR) signaling pathway - cell viability counter screen (AID 743221; active = well fitted cell-killing curve with a large enough effect in the repeat runs, not every such curve was filed as active; also: nearly all actives have a fitted effect of over 50% in size). The gist of the method: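 In GeneBLAzer FXR-UAS-bla HEK 293T cells stimulated with 50 uM chenodeoxycholic acid (final), compounds acted for 16 h at 37 C. Viability was assessed afterwards by CellTiter-Glo luminescence.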
Experiment [15] has as its target Vitamin D3 receptor (Homo sapiens) (UniProt P11473). Briefly: qHTS assay to identify small molecule agonists of the vitamin D receptor (VDR) signaling pathway (AID 743222; calls by dose curve). An outline of the steps: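 VDR-bla cells plated 4 h at 37 C, then exposed to compounds for 16 h at 37 C. Beta-lactamase reporter activity measured by fluorescence after 2 h room-temperature loading with LiveBLAzer B/G FRET substrate.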

Experiment [16] has the same target. The experiment in a line: qHTS assay to identify small molecule antagonists of the vitamin D receptor (VDR) signaling pathway (AID 743223; active = well fitted inhibition curve with a large enough effect in the signal ratio in the repeat runs, not every such curve was filed as active; the % refers to the signal ratio). An outline of the steps: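 Agonist 1alpha,25-dihydroxyvitamin D3 (3 nM in well) was added with each compound to VDR-bla cells preincubated 4 h. Cells stood 16 h at 37C, then FRET substrate 2 h at room temperature; fluorescence intensity recorded.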

The nature of experiment [17]: qHTS assay to identify small molecule antagonists of the peroxisome proliferator-activated receptor gamma (PPARg) signaling pathway - cell viability counter screen (AID 743194). Also: nearly all actives have a fitted effect of over 55% in size. Conditions: Potency: co-treated with 50 nM rosiglitazone unless noted. An outline of the steps:
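Viability was measured as CellTiter-Glo luminescence in GeneBLAzer PPARg UAS-bla HEK293H cells. These cells had been exposed 17 h at 37 C to compounds together with rosiglitazone at 50 nM final, with the beta-lactamase readout taken in the same wells.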

Experiment [18] deals with Bile acid receptor (Homo sapiens) (UniProt Q96RI1). The experiment in a line: qHTS assay to identify small molecule antagonists of the farnesoid-X-receptor (FXR) signaling pathway (AID 743217; active = well fitted inhibition curve with a large enough effect in the signal ratio in the repeat runs, not every such curve was filed as active; the % refers to the signal ratio). The gist of the method:
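FXR-UAS-bla HEK 293T cells (beta-lactamase reporter) given compound plus chenodeoxycholic acid (50 uM final), 16 h at 37C. LiveBLAzer B/G FRET substrate added for 2 h at room temperature; fluorescence read.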

For experiment [19] the target is unchanged. The experiment in a line: qHTS assay to identify small molecule agonists of the farnesoid-X-receptor (FXR) signaling pathway (AID 743220; active = well fitted activation curve with a large enough effect in the signal ratio in the repeat runs, not every such curve was filed as active; the % refers to the signal ratio). The gist of the method: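 Beta-lactamase reporter under UAS control in GeneBLAzer FXR HEK 293T cells (5000/well) measured with LiveBLAzer FRET substrate after 2 h at room temperature. Compound exposure lasted 16 h at 37C.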

Experiment [20] deals with Peroxisome proliferator-activated receptor gamma (Homo sapiens) (UniProt P37231). Briefly: qHTS assay to identify small molecule antagonists of the peroxisome proliferator-activated receptor gamma (PPARg) signaling pathway (AID 743191; calls by dose curve; also: series mostly up to about 63 µM; nearly all actives have a fitted effect of over 30% in size). The gist of the method:
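Beta-lactamase reporter under UAS control in HEK293H PPARg-bla cells; compound treatment 17 h at 37C. Read-out: fluorescence intensity after 1 h room-temperature incubation with LiveBLAzer B/G FRET substrate.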
% is scaled to controls: 0 for no effect and ±100 for the full control effect.

Bile acid receptor (Homo sapiens), sequence (Q96RI1 whole entry, looked up): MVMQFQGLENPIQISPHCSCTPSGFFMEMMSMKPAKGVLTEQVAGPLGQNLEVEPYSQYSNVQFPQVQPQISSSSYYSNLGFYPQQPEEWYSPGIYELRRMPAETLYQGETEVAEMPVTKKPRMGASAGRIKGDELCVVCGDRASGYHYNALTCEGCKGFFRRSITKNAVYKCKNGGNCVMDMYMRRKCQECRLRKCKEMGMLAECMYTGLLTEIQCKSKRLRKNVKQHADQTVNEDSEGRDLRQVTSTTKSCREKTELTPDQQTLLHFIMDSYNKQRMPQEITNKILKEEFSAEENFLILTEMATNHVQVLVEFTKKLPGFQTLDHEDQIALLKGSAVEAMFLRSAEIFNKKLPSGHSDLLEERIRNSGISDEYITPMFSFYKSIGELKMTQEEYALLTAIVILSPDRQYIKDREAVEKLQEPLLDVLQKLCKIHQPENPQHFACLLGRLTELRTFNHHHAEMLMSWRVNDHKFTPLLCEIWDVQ
Peroxisome proliferator-activated receptor delta (Homo sapiens), sequence (Q03181 whole entry, looked up): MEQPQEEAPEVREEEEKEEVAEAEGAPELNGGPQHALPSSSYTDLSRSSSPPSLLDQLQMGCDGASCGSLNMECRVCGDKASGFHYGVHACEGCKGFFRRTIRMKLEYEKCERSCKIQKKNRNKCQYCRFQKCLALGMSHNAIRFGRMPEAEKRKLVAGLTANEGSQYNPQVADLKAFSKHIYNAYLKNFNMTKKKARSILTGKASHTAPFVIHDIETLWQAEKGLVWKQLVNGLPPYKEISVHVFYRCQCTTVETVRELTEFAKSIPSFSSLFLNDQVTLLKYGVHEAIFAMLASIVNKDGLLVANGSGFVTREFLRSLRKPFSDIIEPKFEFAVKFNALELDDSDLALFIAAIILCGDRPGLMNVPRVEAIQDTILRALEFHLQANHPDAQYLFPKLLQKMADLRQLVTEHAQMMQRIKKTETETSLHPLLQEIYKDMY
Aryl hydrocarbon receptor (Homo sapiens), sequence (P35869 whole entry, looked up): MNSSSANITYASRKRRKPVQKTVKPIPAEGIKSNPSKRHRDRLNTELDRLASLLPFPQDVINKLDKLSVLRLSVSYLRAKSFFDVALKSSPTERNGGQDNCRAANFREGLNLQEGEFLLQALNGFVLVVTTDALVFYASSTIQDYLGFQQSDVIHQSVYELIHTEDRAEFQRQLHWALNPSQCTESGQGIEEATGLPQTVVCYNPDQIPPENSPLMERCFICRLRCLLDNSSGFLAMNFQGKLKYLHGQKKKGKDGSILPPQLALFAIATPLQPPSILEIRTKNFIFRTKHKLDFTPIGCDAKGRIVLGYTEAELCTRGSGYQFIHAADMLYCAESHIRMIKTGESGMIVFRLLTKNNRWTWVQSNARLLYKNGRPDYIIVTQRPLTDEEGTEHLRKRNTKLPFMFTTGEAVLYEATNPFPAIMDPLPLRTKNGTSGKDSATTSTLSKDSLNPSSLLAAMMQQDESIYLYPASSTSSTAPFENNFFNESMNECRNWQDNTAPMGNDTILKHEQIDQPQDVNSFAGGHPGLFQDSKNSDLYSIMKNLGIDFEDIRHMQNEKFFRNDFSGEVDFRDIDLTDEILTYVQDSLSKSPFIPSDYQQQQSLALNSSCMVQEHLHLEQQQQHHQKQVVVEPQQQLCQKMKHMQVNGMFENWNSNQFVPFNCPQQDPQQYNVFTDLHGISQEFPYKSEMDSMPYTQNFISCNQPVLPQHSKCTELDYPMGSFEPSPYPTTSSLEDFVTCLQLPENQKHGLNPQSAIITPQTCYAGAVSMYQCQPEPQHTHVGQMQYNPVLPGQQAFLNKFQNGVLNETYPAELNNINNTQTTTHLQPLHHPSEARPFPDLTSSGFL
Vitamin D3 receptor (Homo sapiens), sequence (P11473 whole entry, looked up): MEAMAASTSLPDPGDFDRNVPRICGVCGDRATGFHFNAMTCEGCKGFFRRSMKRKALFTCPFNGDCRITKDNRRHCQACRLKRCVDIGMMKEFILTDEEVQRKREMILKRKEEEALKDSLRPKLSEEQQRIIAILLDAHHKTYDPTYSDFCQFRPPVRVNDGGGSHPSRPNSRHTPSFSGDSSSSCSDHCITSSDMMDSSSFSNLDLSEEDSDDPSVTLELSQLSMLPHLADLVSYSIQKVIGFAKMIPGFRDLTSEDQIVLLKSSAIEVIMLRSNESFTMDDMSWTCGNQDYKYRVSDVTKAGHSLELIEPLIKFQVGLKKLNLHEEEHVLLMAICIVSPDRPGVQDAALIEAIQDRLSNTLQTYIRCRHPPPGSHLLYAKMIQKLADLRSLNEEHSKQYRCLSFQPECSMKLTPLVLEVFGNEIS
Peroxisome proliferator-activated receptor gamma (Homo sapiens), sequence (P37231 whole entry, looked up): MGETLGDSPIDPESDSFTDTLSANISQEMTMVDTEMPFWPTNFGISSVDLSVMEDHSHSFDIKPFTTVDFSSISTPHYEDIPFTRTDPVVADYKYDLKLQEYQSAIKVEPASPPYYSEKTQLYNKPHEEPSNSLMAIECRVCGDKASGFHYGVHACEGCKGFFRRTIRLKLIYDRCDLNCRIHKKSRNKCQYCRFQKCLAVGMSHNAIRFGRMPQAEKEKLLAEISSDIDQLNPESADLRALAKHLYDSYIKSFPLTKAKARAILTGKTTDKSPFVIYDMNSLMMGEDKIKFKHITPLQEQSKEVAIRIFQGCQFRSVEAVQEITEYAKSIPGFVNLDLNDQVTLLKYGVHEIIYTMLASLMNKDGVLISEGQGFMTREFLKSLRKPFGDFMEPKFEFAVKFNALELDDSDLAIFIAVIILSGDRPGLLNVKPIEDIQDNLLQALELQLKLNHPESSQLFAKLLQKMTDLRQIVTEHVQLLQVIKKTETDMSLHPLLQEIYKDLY

`C=CC(C)(C)C`: the Potency result in experiment [1], in experiment [2], in experiment [3], in experiment [4], in experiment [5] and in [6] was “inactive” in each case. In addition, the Potency result in experiment [7], in [8], in experiment [9], in [10], in experiment [11] and in experiment [12] was “inactive” throughout. For the same compound, the Potency entry in [13], in experiment [14] and in experiment [16] was “inactive” each time. Moreover, the result in experiment [15] was inactive.
As to `COc1ccccc1[N+](=O)[O-]`, the Potency entry in experiment [1], in [2], in experiment [3], in experiment [17], in experiment [5] and in [6] was “inactive” throughout. In addition, the Potency entry in experiment [7], in [8], in experiment [9], in experiment [11], in experiment [18] and in experiment [13] was “inactive” each time. For the same compound, the Potency result in [19], in experiment [14] and in experiment [16] was “inactive” each time. For the same compound, the compound was called inactive in experiment [15].
As to `C=CC(=O)NCOCCCC`, the Potency result in experiment [1], in [2], in [3], in [4], in experiment [17] and in experiment [6] was “inactive” throughout. The Potency result in experiment [7], in experiment [8], in experiment [9], in experiment [10], in experiment [11] and in [12] was “inactive” throughout. The Potency entry in experiment [13], in experiment [14] and in [16] was “inactive” throughout. For the same compound, the compound was called inactive in experiment [15].
With `CC(=O)OCc1ccc2c(c1)OCO2`, the Potency entry in experiment [1], in experiment [2], in experiment [3], in experiment [17], in [5] and in experiment [6] was “inactive” throughout. Besides, the Potency result in experiment [7], in experiment [9], in experiment [11], in [18], in experiment [13] and in experiment [19] was “inactive” in each case. The Potency result in [14] and in experiment [16] was “inactive” each time. Besides, the call in experiment [15] was inactive.
Regarding `CCCCCCCCCCCC(=O)N(C)CC(=O)O`, the Potency entry in experiment [1], in [2], in [17], in experiment [6], in experiment [7] and in [8] was “inactive” throughout. Moreover, the Potency result in experiment [13] and in experiment [14] was “inactive” throughout. In addition, the Potency in experiment [4] is 15 µM (active). Moreover, the activation in [4] was 0.467% [at 7.08 µM]; in experiment [5], -3.99% [at 8.36 µM]; in [10], 0.0552% [at 5.95 µM]. The ratio activity, negative = inhibition is 4.34% [at 5.95 µM] in experiment [20] and -7.38% [at 6.26 µM] in experiment [12]. Besides, the activity change, negative = cytotoxicity in [9] was -1.87% [at 5.95 µM]. The viability change, negative = cytotoxic in [11] was -8.19% [at 6.26 µM]. Moreover, the call in experiment [15] was inactive. In addition, the activity change, negative = inhibition in experiment [16] was 10.5% [at 6.95 µM].
Take `Cc1ccc(C)c(S(=O)(=O)O)c1`: the Potency result in [1], in [2], in [3], in [4], in experiment [17] and in experiment [5] was “inactive” in each case. The Potency entry in experiment [6], in experiment [7], in [9], in experiment [10], in experiment [12] and in [13] was “inactive” in each case. Further, the Potency result in experiment [14] and in experiment [16] was “inactive” each time. Also, in [15], the outcome was inactive.
Consider `Nc1cccc(C(F)(F)F)c1`, for which the Potency result in [1], in experiment [2], in experiment [3], in [4], in experiment [17] and in experiment [6] was “inactive” throughout. The Potency entry in experiment [7], in experiment [8], in experiment [9], in [10], in experiment [11] and in experiment [12] was “inactive” in each case. The Potency result in [18], in [13], in [19] and in experiment [14] was “inactive” each time.
In the case of `CCCOC(=O)NCCCN(C)C`, the Potency result in [1], in experiment [2], in [3], in [4], in [20] and in [17] was “inactive” in each case. For the same compound, the Potency result in experiment [6], in [7], in [9], in [11], in experiment [13] and in experiment [14] was “inactive” throughout. For the same compound, in experiment [16], the Potency entry is “inactive”. In addition, the compound was classed as inactive in experiment [15].
As for `O=C1CCCCCCCCCCC1`, the Potency result in experiment [1], in experiment [2], in experiment [3], in [4], in [20] and in [17] was “inactive” each time. Besides, the Potency result in experiment [6], in [7], in experiment [8], in experiment [9], in [10] and in experiment [12] was “inactive” each time. Moreover, the Potency entry in experiment [13] and in experiment [14] was “inactive” in each case.
